Source: PubChem (Paczesny and Yang Labs, IUPUI and University of Michigan)
Shown is part of a subset that was picked to be rich in hits.
ST2 inh = IL1RL1 inhibition | AlphaLISA ST2-Fc/biotin-IL-33 interaction, 1 h | actives 2.3% (n = 78,000) | AID 1259354 | inhibition, % for hits at 17 µM | Q01638; in the data active = inhibition above about 30%
Target sequence (Q01638 whole entry, looked up): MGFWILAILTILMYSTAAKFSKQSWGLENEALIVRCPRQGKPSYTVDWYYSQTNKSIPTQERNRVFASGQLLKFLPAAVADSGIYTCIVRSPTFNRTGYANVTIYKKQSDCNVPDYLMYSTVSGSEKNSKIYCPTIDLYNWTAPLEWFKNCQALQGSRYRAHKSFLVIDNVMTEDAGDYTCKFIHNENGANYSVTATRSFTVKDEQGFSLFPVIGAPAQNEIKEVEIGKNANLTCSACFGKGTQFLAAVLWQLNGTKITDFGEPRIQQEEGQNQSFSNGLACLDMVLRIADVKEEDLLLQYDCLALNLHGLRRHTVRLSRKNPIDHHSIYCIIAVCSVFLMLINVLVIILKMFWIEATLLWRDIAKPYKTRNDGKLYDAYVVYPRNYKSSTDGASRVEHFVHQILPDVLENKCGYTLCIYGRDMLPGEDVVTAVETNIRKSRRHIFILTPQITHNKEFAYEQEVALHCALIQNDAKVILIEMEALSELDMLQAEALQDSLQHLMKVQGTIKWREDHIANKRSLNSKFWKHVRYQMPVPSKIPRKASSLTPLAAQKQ
The depositor's hits bear a star; i = inactive; ! = repeats disagree.

SMILES	ST2 inh
CC1CCC2C(C1)c1sc(=O)[nH]c1SC2(C)C (stereo not drawn)	i
O=c1oc2ccccc2c(O)c1C=Nc1cccc(C(F)(F)F)c1	i
CSc1ccccc1C(=O)Nc1ccc(S(=O)(=O)N2CCOCC2)cc1	i
CC(Oc1ccc(C=C2C(=O)c3ccccc3C2=O)cc1)C(=O)O (stereo not drawn)	i
Cc1oc(N=Cc2cn(Cc3ccccc3)c3ccccc23)c(C#N)c1C	46%*
O=C(NC[C@H]1O[C@@H](CO)[C@@H](O)[C@H]1N1CCCC1)c1ccco1	i
Cc1ccc(C)c(S(=O)(=O)N=C(c2ccc(Cl)cc2)N(C)C)c1	78%*
CN(C)c1ccc(/C=C2\N=C(c3ccccc3Br)OC2=O)cc1	41%*
N#CC1=C(N)Oc2cc(O)ccc2C1c1ccc(Cl)c(Cl)c1 (stereo not drawn)	i
CN(C(=O)c1ccc(Cl)c([N+](=O)[O-])c1)C1CCS(=O)(=O)C1 (stereo not drawn)	i
Cc1cc2nnc(SCC(=O)NCc3ccc4c(c3)OCO4)n2c2ccccc12	i
COc1ccccc1/C=C1N=C(/C=C/c2ccccc2OC)OC\1=O	37%*
Cc1noc([C@@H]2C[C@H](NC(=O)c3ccc(F)cc3)CN2C)n1	40%*
Cc1ccc2c(c1)c1c3n2CCN(CCC#N)C3CCC1 (stereo not drawn)	i
CCN(CC1CCCN(CCc2cccc(F)c2)C1)C(=O)C1=NN(C)C(=O)CC1 (stereo not drawn)	i
O=C(NCCN1CCCCCC1)C1CCN(c2ccc(-c3cccs3)nn2)CC1	i
CCOC(=O)c1cnc2ccccc2c1Nc1cccc(C)c1	i
Cc1cc(C)c2c(CC(=O)N3CCCC(O)(CO)CC3)coc2c1C (stereo not drawn)	i
COc1ccccc1CN1CC[C@H](c2nnc(C)o2)C1	i
Cc1cc(NC(=O)CSc2nc3c([nH]c4ccccc43)c(=O)n2C)no1	i
CCN1/C(=C2\C(=O)N(c3ccc(Cl)cc3)N=C2C)C=Cc2ccccc21	i
Cc1nn(C(=O)c2cccs2)c(C)c1Sc1ccc(Cl)cc1	i
CCCOc1ccc2oc(=O)c3c(c2c1)CCCN3C(=O)CN1CCCC(C(=O)OCC)C1 (stereo not drawn)	i
Cc1cccc(C(=O)n2nc(C)c(Sc3ccc([N+](=O)[O-])cc3)c2C)c1	30%*
O=[N+]([O-])c1cccc2c1NC(c1cccc(Cl)c1Cl)C1CC=CC21 (stereo not drawn)	39%*
SMILES	ST2 inh
CC(=O)Nc1ccc(CN2CCCCC2CN2CCOCC2)cc1 (stereo not drawn)	i
CCCCNc1nc2c(c(=O)n(C)c(=O)n2C)n1Cc1ccccc1C	i
CCC(C)N(Cc1ccncc1)Cc1cc(C)nn1C (stereo not drawn)	i
Cc1nc(NCc2ccc(Cl)cc2)c2c(C)c(C)sc2n1	i
COc1ccc2nc(C)cc(Nc3ccc(N(C)C)cc3)c2c1	52%*
CC(C)OCCn1ccnc1-c1ccc(Cl)s1	i
CCN(CC)S(=O)(=O)c1ccc(C(=O)N=c2sc3ccccc3n2C)cc1	i
COc1ccc(NCC(O)Cn2c(C)c(C)c3ccccc32)cc1 (stereo not drawn)	32%*
CC(=O)N1CCN(c2ccc([N+](=O)[O-])c(NC(C)C34CC5CC(CC(C5)C3)C4)c2)CC1 (stereo not drawn)	i
Cc1cccnc1CC(C)NC(=O)c1nc(C(C)C)cs1 (stereo not drawn)	i
Cc1cc([N+](=O)[O-])ccc1NC(=O)CC(C)c1ccccc1 (stereo not drawn)	i
Cc1ccc(-c2noc(CCC(=O)NC(C)c3ccc4c(c3)OCCO4)n2)cc1 (stereo not drawn)	i
CCN1CCc2c(sc(NC(=O)c3ccc(C)c(C)c3)c2C(=O)OC)C1	i
Cc1ccc2c(c1)c1c(n2C)C(C(N)=O)CCC1 (stereo not drawn)	32%*
CC(C)(C)C1CCc2onc(C(=O)Nc3cccc(Cl)c3)c2C1 (stereo not drawn)	i
CCn1cc(C(=O)NC2CCCCCC2)c(=O)c2cc(S(=O)(=O)N3CCOCC3)ccc21	i
CCN1CCN(c2nc3c(c(=O)n(C)c(=O)n3C)n2CCSc2nc3ccccc3o2)CC1	i
COc1ccc(/C=C2/C(=O)N=C(N)N2C)cc1OC	i
CC(C)Oc1cccc(C(=O)Nc2ccc(-c3nc4ncccc4o3)cc2)c1	32%*
N#C/C(=C\c1ccco1)c1nc(-c2cc3cc(Br)ccc3oc2=O)cs1	i
Cc1cccc(N=Cc2nc(-c3ccc(Cl)cc3)oc2O)c1	i
O=C(c1cc(=O)c2ccccc2o1)N1[C@H]2CCNC[C@@H]1CC2	i
COc1cc2[nH]c(=O)n(CCCC(=O)NC3CCCCC3C)c(=O)c2cc1OC (stereo not drawn)	i
Cc1cccc(N=C2c3ccccc3-c3ncccc32)c1	41%*
COc1cccc(C(=O)N2CCN=C2SCc2cccnc2)c1	i
SMILES	ST2 inh
Cc1csc(NC(=O)C(=O)N2CCCCC2CCn2cccn2)n1 (stereo not drawn)	i
CN(C)c1ccc(C(=O)Nc2nc3ccc4ccccc4c3s2)cc1	i
C=CCn1c(CSc2nc3ccccc3s2)nnc1SCC(=O)NCCO	i
O=C(Nc1cccc(F)c1)c1cc2c(=O)oc3ccccc3c2s1	i
CCN(CC)c1ccc(C=NS(=O)(=O)c2ccc(C)cc2)cc1	i
O=c1/c(=C/c2cccc([N+](=O)[O-])c2)sc2n1CN(c1cccc(F)c1)CN=2	i
CCCC(C)NC(=O)c1ccc(N(C)C)cc1 (stereo not drawn)	i
Cc1ccc(/C=C(/C#N)c2nc(-c3ccc(Cl)c(Cl)c3)cs2)o1	i
CN(Cc1nc2ccccc2s1)C(=O)c1cccc(Cn2cccn2)c1	i
N#Cc1c(N)nc2c(c1-c1ccccc1Cl)CCCCC2	i
Cc1ccccc1-c1ncc(-c2nccn2CCc2n[nH]c(=O)[nH]2)s1	i
Cc1ccc(C)c(N2CCN(Cc3ccc(-c4ccccc4[N+](=O)[O-])o3)CC2)c1	38%*
COc1ccc(Br)cc1/C=C1/SC(=N)N(c2ccc3c(c2)OCO3)C1=O	40%*
CCOC(=O)C1(CCOc2ccccc2)CCN(S(=O)(=O)c2ccc(C)s2)CC1	i
CCOC(=O)c1sc(=Nc2ccccc2)n(-c2ccccc2)c1C	i
O=C(c1coc2nc3ccccc3nc12)N1CCOCC1	i
O=c1[nH]c(=O)c2nc3c(ccc4nsnc43)nc2[nH]1	i
COc1cc(C2C(C#N)=C(N)OC3=C2C(=O)CC(c2ccccc2)C3)ccc1OCc1ccccc1 (stereo not drawn)	37%*
COc1cc(C=Nc2ccc(Nc3ccccc3)cc2)c([N+](=O)[O-])cc1OC	57%*
COc1cccc(NC(=O)O[C@@H]2CO[C@H]3[C@@H]2OC[C@@H]3Nc2nccc(-c3ccc(-c4ccccc4)cc3)n2)c1	i
Cc1ccccc1-n1cnnc1Cn1nc(C)c(C)c1C	i
COc1ccc2cc(C(=O)NC(C)=O)c(=Nc3ccc(C#N)cc3)oc2c1	37%*
OCCn1c(-c2ccc(F)cc2)csc1=Nc1ccccc1	36%*
O=C(NC1CC1)c1cccc([N+](=O)[O-])c1	i
Cc1nc([N+](=O)[O-])cn1CC(=O)c1ccccc1	i
SMILES	ST2 inh
COCC1(C(=O)N(C)Cc2cc(-c3cccs3)n[nH]2)CCC1	i
O=C(NCc1ccc(Cl)cc1)c1cc(-c2ccc(Br)cc2)on1	i
O=[N+]([O-])c1cccc(C(=Nc2ccccc2)NO)c1	i
O=c1c2cnn(-c3ccccc3)c2ncn1Cc1cccnc1	i
CC1CC(C)CN(S(=O)(=O)c2ccc(Cl)cc2)C1 (stereo not drawn)	i
COCCN1CC(C(=O)NCc2cnn(Cc3ccccc3)c2)CCC1=O (stereo not drawn)	i
O=C(CCCc1ccccc1)Nc1ccccc1-c1ccccc1	i
